This is an account of results in PubChem BioAssay (NCATS).

Structures are written as SMILES. Where “and” joins values, the source holds several entries; their conditions need not be identical. Equal entries are not always repeated. Results filed as inconclusive are left out. Calls of active or inactive are those of the source. The call rests on the fitted dose curve; in most records, active means well fitted inhibition curve with a large enough effect; inconclusive means small, poorly fitted or top-dose-only effect; inactive means flat fitted curve, though single readings scatter.
On the % scale 0 is the no-effect control and ±100 the full control effect; potency means the concentration at half of the fitted maximal effect.

The experiment relates to KB-3-1. Kind of experiment: Cytotoxic Profiling of Annotated Libraries Using Quantitative High-Throughput Screening (AID 1296008). Further: nearly all actives have a fitted effect of over 60% in size. The note with it: Five cell lines viability, CellTiter-Glo ATP luminescence, 48-72 h; max response: active compounds read low. The essentials:
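Compounds were pin-transferred onto cells and incubated 48 or 72 hr at 37 degree Celsius, 95% humidity. CellTiter-Glo was added, plates sat 10 min at room temperature, then ATP-coupled luminescence was imaged as the viability read-out.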
Background: Cellular ATP, detected with luciferase, serves as a proxy for viable cell number.
In the case of `CC(=O)Oc1ccc(C2(c3ccc(OC(C)=O)cc3)C(=O)Nc3ccccc32)cc1`, the max response is -1.67% (inactive) and 11.5% (inactive).

With `CNCCCC1c2ccccc2C=Cc2ccccc21`, the max response was 6.95% (inactive).

With `CCN(CC)CCCC(C)Nc1c2ccc(Cl)cc2nc2ccc(OC)cc12` (stereo not drawn), the max response is -7.27% (inactive).

Turning to `COc1ccc2cc1Oc1ccc(cc1)C[C@H]1c3c(cc4c(c3Oc3cc5c(cc3OC)CCN(C)[C@@H]5C2)OCO4)CCN1C`, the max response is 0.814% (inactive).

Consider `CC(=O)O[C@@]12CO[C@@H]1C[C@H](O)[C@@]1(C)C(=O)[C@H](O)C3=C(C)[C@@H](OC(=O)[C@H](O)[C@@H](NC(=O)OC(C)(C)C)c4ccccc4)C[C@@](O)([C@@H](OC(=O)c4ccccc4)[C@H]21)C3(C)C`, for which the Potency was 7.3 nM (active).

Take `CC(=O)c1ccc2c(c1)N(CCCN(C)C)c1ccccc1S2`: the max response was -1.52% (inactive).

Consider `CCCCN(CCCC)CC(O)c1cc(Cl)cc2c1-c1ccc(Cl)cc1/C2=C/c1ccc(Cl)cc1` (stereo not drawn), for which the max response is -7.25% (inactive).

As for `CC(CN1c2ccccc2Sc2ccccc21)N(C)C` (stereo not drawn), the max response is 7.29% (inactive).

As for `CCN(CC)CCNC(=O)c1c(C)[nH]c(/C=C2\C(=O)Nc3ccc(F)cc32)c1C`, the max response is -5.42% (inactive).

Turning to `CCN(CC)CCSC(=O)C(c1ccccc1)c1ccccc1`, the max response is 12.2% (inactive) and -4.64% (inactive).

As to `OCc1cc(C(O)CNCCCCCCOCCCCc2ccccc2)ccc1O` (stereo not drawn), the max response was -19.3% (inactive).

`CN1CCN(C2Cc3ccccc3Sc3ccc(Cl)cc32)CC1` (stereo not drawn): the max response was 6.06% (inactive).

As to `CN(C)CCC=C1c2ccccc2CCc2ccccc21`, the max response was -15.7% (inactive).
